Measurements from PubChem BioAssay (NCATS).
Inconclusive results are not listed. Active and inactive are the calls of the source. Calls follow the shape of the dose curve; as a rule, active = well fitted curve in the direction sought with a large enough effect; inconclusive = small, poorly fitted or top-dose-only effect, or another doubt; inactive = no such curve, though single readings can be large; an effect the other way counts as inactive or inconclusive.

Assays:
[1] = Quantitative High-Throughput drug screen in 47 multiple myeloma cell lines against the NCATS MIPE library collection: H1112_PLB cell viability assay (AID 1918967; also: nearly all actives have a fitted effect of over 30% in size)
Summary of the method: (§1)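 Primary qHTS used for cherry-picking: cells at 500/well, library compounds for 48 h (37C, 5% CO2), luminescent ATP assay.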

[2] = Quantitative High-Throughput drug screen in 47 multiple myeloma cell lines against the NCATS MIPE library collection: Karpas25_ECACC cell viability assay (AID 1918968; also: nearly all actives have a fitted effect of over 35% in size)
Summary of the method: as §1

[3] = Quantitative High-Throughput drug screen in 47 multiple myeloma cell lines against the NCATS MIPE library collection: KMS27_JCRB cell viability assay (AID 1918970); also: nearly all actives have a fitted effect of over 30% in size
Summary of the method: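 KMS27_JCRB myeloma cells, 500 per well, exposed 48 h at 37 C, 5% CO2 to MIPE 4.0 compounds. Viability from ATP by CellTiter-Glo luminescence, normalized to DMSO (100%) and medium-only (0%) wells.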

[4] = Quantitative High-Throughput drug screen in 47 multiple myeloma cell lines against the NCATS MIPE library collection: KMS12PE_JCRB cell viability assay (AID 1918972); also: nearly all actives have a fitted effect of over 30% in size
Summary of the method: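 Inhibition of cell viability is measured here. Each line was plated at 500 cells per well, treated with MIPE 4.0 drugs, kept 48 hours at 37C, then assayed for ATP content by CellTiter-Glo luminescence.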

[5] = Quantitative High-Throughput drug screen in 47 multiple myeloma cell lines against the NCATS MIPE library collection: NCIH929_DSMZ cell viability assay (AID 1918978); also: nearly all actives have a fitted effect of over 35% in size
Summary of the method: (§2)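 ATP-based luminescence (CellTiter-Glo, 5 min RT incubation) quantified surviving cells following two days' treatment with MIPE 4.0 agents at 37 °C, 5% CO2.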

[6] = Quantitative High-Throughput drug screen in 47 multiple myeloma cell lines against the NCATS MIPE library collection: OCIMY1_PLB cell viability assay (AID 1918979); also: nearly all actives have a fitted effect of over 35% in size
Summary of the method: as §2

[7] = Quantitative High-Throughput drug screen in 47 multiple myeloma cell lines against the NCATS MIPE library collection: MM1S_ATCC cell viability assay (AID 1918980); also: nearly all actives have a fitted effect of over 45% in size
Summary of the method: as §2

[8] = Quantitative High-Throughput drug screen in 47 multiple myeloma cell lines against the NCATS MIPE library collection: MM1R_ATCC cell viability assay (AID 1918981); also: nearly all actives have a fitted effect of over 35% in size
Summary of the method: as §2

[9] = Quantitative High-Throughput drug screen in 47 multiple myeloma cell lines against the NCATS MIPE library collection: LP1_DSMZ cell viability assay (AID 1918982); also: nearly all actives have a fitted effect of over 35% in size
Summary of the method: as §2

[10] = Quantitative High-Throughput drug screen in 47 multiple myeloma cell lines against the NCATS MIPE library collection: KMS28PE_JCRB cell viability assay (AID 1918983); also: nearly all actives have a fitted effect of over 35% in size
Summary of the method: as §2

[11] = Quantitative High-Throughput drug screen in 47 multiple myeloma cell lines against the NCATS MIPE library collection: KMS34_JCRB cell viability assay (AID 1918985); also: nearly all actives have a fitted effect of over 40% in size
Summary of the method: as §2

[12] = Quantitative High-Throughput drug screen in 47 multiple myeloma cell lines against the NCATS MIPE library collection: KMS20_JCRB cell viability assay (AID 1918973); also: nearly all actives have a fitted effect of over 45% in size
Summary of the method: as §1

[13] = Quantitative High-Throughput drug screen in 47 multiple myeloma cell lines against the NCATS MIPE library collection: L363_DSMZ cell viability assay (AID 1918984); also: nearly all actives have a fitted effect of over 40% in size
Summary of the method: as §2

[14] = Quantitative High-Throughput drug screen in 47 multiple myeloma cell lines against the NCATS MIPE library collection: KMS12BM_JCRB cell viability assay (AID 1918971); also: nearly all actives have a fitted effect of over 35% in size
Summary of the method: (§3)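 Myeloma cell lines, 500 cells per well, exposed to MIPE 4.0 library compounds for 48 h at 37C, 5% CO2. Viability from ATP by CellTiter-Glo luminescence; normalised to DMSO (100%) and media-only (0%) wells.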

[15] = Quantitative High-Throughput drug screen in 47 multiple myeloma cell lines against the NCATS MIPE library collection: OCIMY7_PLB cell viability assay (AID 1918987); also: nearly all actives have a fitted effect of over 65% in size
Summary of the method: as §2

[16] = Quantitative High-Throughput drug screen in 47 multiple myeloma cell lines against the NCATS MIPE library collection: OCIMY5_PLB cell viability assay (AID 1918988); also: nearly all actives have a fitted effect of over 65% in size
Summary of the method: as §2

[17] = Quantitative High-Throughput drug screen in 47 multiple myeloma cell lines against the NCATS MIPE library collection: KMS26_JCRB cell viability assay (AID 1918975); also: nearly all actives have a fitted effect of over 45% in size
Summary of the method: as §3

[18] = Quantitative High-Throughput drug screen in 47 multiple myeloma cell lines against the NCATS MIPE library collection: MOLP8_DSMZ cell viability assay (AID 1918977); also: nearly all actives have a fitted effect of over 45% in size
Summary of the method: as §2

[19] = Quantitative High-Throughput drug screen in 47 multiple myeloma cell lines against the NCATS MIPE library collection: KMS21BM_JCRB cell viability assay (AID 1918974); conditions: ATP luminescence, 48 h; viability: at 45.8 µM (top of the series) unless noted
Summary of the method: as §1

[20] = Quantitative High-Throughput drug screen in 47 multiple myeloma cell lines against the NCATS MIPE library collection: MMM1_PLB cell viability assay (AID 1918976); also: nearly all actives have a fitted effect of over 35% in size
Summary of the method: as §2

Measured: Potency
Potency is read from the fitted curve at half-maximal effect.

O=C(O)CCNC(=O)c1ccc(N=Nc2ccc(O)c(C(=O)O)c2)cc1
active: [2] 0.0037 µM | [7] 8.33 µM
inactive: [1] | [3] | [4] | [5] | [6] | [8] | [9] | [10] | [11]

O=C(NCC1CCCCN1)c1cc(OCC(F)(F)F)ccc1OCC(F)(F)F (stereo unspecified)
active: [1] 8.33 µM | [2] 9.35 µM | [4] 2.09 µM | [12] 7.43 µM | [5] 9.35 µM | [7] 8.33 µM | [13] 0.743 µM

Cc1cccc(CN2CCN(C(c3ccccc3)c3ccc(Cl)cc3)CC2)c1 (stereo unspecified)
active: [1] 23.5 µM | [2] 23.5 µM | [14] 26.4 µM | [12] 6.62 µM | [7] 20.9 µM | [15] 9.35 µM | [16] 20.9 µM

CN1C(C(=O)Nc2ccccn2)=C(O)c2sccc2S1(=O)=O
inactive: [1] | [2] | [4] | [17] | [5] | [8] | [9] | [11]
active: [16] 6.62 µM

O=Nc1c(-c2c(O)[nH]c3cc(Br)ccc23)[nH]c2ccccc12
active: [1] 10.5 µM | [2] 5.26 µM | [14] 16.6 µM | [12] 5.9 µM | [17] 18.7 µM | [18] 16.6 µM | [5] 2.64 µM | [6] 26.4 µM | [7] 11.8 µM | [8] 16.6 µM | [9] 13.2 µM | [13] 4.69 µM | [11] 3.32 µM | [15] 1.87 µM | [16] 7.43 µM

NC(=NCc1ccccc1)NC(=O)c1nc(Cl)c(N)nc1N
inactive: [14] | [17] | [6] | [8] | [9] | [11] | [16]
active: [1] 0.935 µM | [2] 2.09 µM | [4] 23.5 µM | [12] 7.43 µM | [5] 1.32 µM | [7] 0.935 µM | [13] 23.5 µM

CN(C)c1ccc2nc3ccc(=[N+](C)C)cc-3sc2c1
active: [1] 8.33 µM | [2] 0.662 µM | [3] 1.32 µM | [14] 4.69 µM | [4] 5.9 µM | [12] 2.64 µM | [19] 1.48 µM | [17] 1.32 µM | [5] 6.62 µM | [6] 1.48 µM | [7] 2.64 µM | [8] 1.05 µM | [9] 4.69 µM | [10] 5.9 µM | [13] 3.72 µM | [11] 0.59 µM | [16] 0.526 µM

C[C@H](Cn1cnc2c(N)ncnc21)OCP(=O)(O)O
not listed: [3] | [6] | [7] | [9] | [10] | [15] | [19] | [20]
inactive: all other assays above

CN(c1nccc(=O)[nH]1)C1CCN(c2nc3ccccc3n2Cc2ccc(F)cc2)CC1
active: [1] 23.5 µM | [2] 11.8 µM | [12] 6.62 µM | [5] 13.2 µM | [7] 11.8 µM
inactive: [4] | [18] | [6] | [9] | [13] | [11]

CC1=C(C(=O)O)N2C(=O)[C@@H](NC(=O)[C@H](N)C3=CCC=CC3)[C@H]2SC1
not listed: [6] | [7] | [10] | [12] | [13] | [15] | [19] | [20]
inactive: all other assays above

O=C(O)c1cn(-c2ccc(F)cc2)c2cc(N3CCNCC3)c(F)cc2c1=O
active: [14] 2.35 µM | [20] 11.8 µM | [7] 20.9 µM
inactive: [1] | [2] | [3] | [17] | [5] | [6] | [8] | [9]

CC(C)[C@H](N)C(=O)OCCOCn1cnc2c(=O)[nH]c(N)nc21
inactive: [1] | [2] | [17] | [20] | [5] | [6] | [8] | [9]
active: [4] 23.5 µM

O=c1oc2cc(O)ccc2s1
inactive: [1] | [14] | [12] | [17] | [5] | [6] | [8] | [10] | [13]
active: [2] 7.43 µM | [20] 16.6 µM | [7] 0.935 µM

C=C(c1ccc(C(=O)O)cc1)c1cc2c(cc1C)C(C)(C)CCC2(C)C
inactive: [1] | [4] | [18] | [6] | [8] | [9] | [10] | [11]
active: [2] 14.8 µM | [3] 0.0418 µM

CC1Cc2ccccc2N1NC(=O)c1ccc(Cl)c(S(N)(=O)=O)c1 (stereo unspecified)
active: [7] 16.6 µM
not listed: [10] | [12] | [13] | [15] | [16] | [17] | [19] | [20]
inactive: all other assays above

Cc1cc(Cl)ccc1OCCCC(=O)NO
inactive: [18]
active: [1] 7.43 µM | [2] 2.96 µM | [14] 16.6 µM | [4] 14.8 µM | [12] 4.18 µM | [17] 8.33 µM | [5] 2.64 µM | [7] 1.18 µM | [8] 23.5 µM | [9] 26.4 µM | [11] 26.4 µM
